This is part of a sample that, as a whole, favours compounds with a hit. Of some 83,000 tested, about 20% had one in any assay.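 Negative percent growth values reflect cell death: -40 means 40% of the cells present at the start died, and -100 means all died.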 The source made the active and inactive calls. Rule for the calls: active = growth percent below 10; inactive = the rest.

Some test systems named below: RPMI-8226 leukemia; OVCAR-8 ovarian; OVCAR-5 ovarian; OVCAR-4 ovarian; SK-OV-3 ovarian; IGROV1 ovarian; OVCAR-3 ovarian; HS 578T breast; NCI/ADR-RES ovarian; T-47D breast; BT-549 breast; MDA-MB-435 melanoma; SW-620 colon; MCF7 breast; HCT-116 colon; HCC-2998 colon; KM12 colon.
Holding throughout (test): NCI-60 one-dose screen, 48 h (100 = growth as untreated, 0 = no growth, -100 = all killed)
What all share (conditions): 10 µM unless noted

As to `COc1cc2nc3c(=O)n(-c4ccc(C#N)cc4)cnn3c(=O)c2cc1OC`, the growth with RPMI-8226 leukemia is 115% (inactive); in the experiment with OVCAR-8 ovarian, 108% (inactive); with OVCAR-5 ovarian, 93.4% (inactive); with OVCAR-4 ovarian it was 97% (inactive); in the experiment with SK-OV-3 ovarian, 101% (inactive); with IGROV1 ovarian, 103% (inactive). The growth in the experiment with OVCAR-3 ovarian was 92.9% (inactive); in the experiment on HS 578T breast, 90.8% (inactive); in the experiment with NCI/ADR-RES ovarian, 100% (inactive); with T-47D breast it was 100% (inactive); with BT-549 breast, 102% (inactive); in the experiment with MDA-MB-435 melanoma it was 98.5% (inactive). Moreover, the growth in the experiment on SW-620 colon was 95.3% (inactive); in the experiment on MCF7 breast, 103% (inactive); in the experiment with HCT-116 colon it was 101% (inactive); in the experiment on HCC-2998 colon it was 97% (inactive); in the experiment with KM12 colon, 91.7% (inactive).
Consider `OCCNc1nc(NCCO)nc(Nc2ccc(C3=NN(c4cc(Cl)cc(Cl)c4)C(c4ccccc4)C3)cc2)n1` (stereo unspecified), for which the growth with RPMI-8226 leukemia was 30.9% (inactive); with OVCAR-8 ovarian, 48.9% (inactive); in the experiment on OVCAR-5 ovarian, 85.8% (inactive); in the experiment on OVCAR-4 ovarian, 57.7% (inactive); with SK-OV-3 ovarian it was 94.5% (inactive); in the experiment on IGROV1 ovarian, 57.5% (inactive). Moreover, the growth was 26.2% (inactive) in the experiment with OVCAR-3 ovarian; 62.9% (inactive) with HS 578T breast; 57.2% (inactive) in the experiment with NCI/ADR-RES ovarian; 63.6% (inactive) in the experiment on T-47D breast; 59.4% (inactive) with BT-549 breast; 49.5% (inactive) with MDA-MB-435 melanoma. The growth was 60% (inactive) in the experiment with SW-620 colon; 16.3% (inactive) with MCF7 breast; 33.8% (inactive) with HCT-116 colon; 52.8% (inactive) in the experiment on HCC-2998 colon; 27.9% (inactive) in the experiment with KM12 colon.
For the compound `CC(C)(C)c1ccc(O)c(Cc2cc(C(C)(C)C)ccc2O)c1`, the growth was 47.7% (inactive) with RPMI-8226 leukemia; 90.3% (inactive) in the experiment with OVCAR-8 ovarian; 120% (inactive) with OVCAR-5 ovarian; 95.6% (inactive) in the experiment with OVCAR-4 ovarian; 102% (inactive) in the experiment with SK-OV-3 ovarian; 101% (inactive) in the experiment on IGROV1 ovarian. The growth in the experiment on OVCAR-3 ovarian was 103% (inactive); in the experiment on HS 578T breast it was 93.3% (inactive); with NCI/ADR-RES ovarian, 100% (inactive); with T-47D breast, 78.6% (inactive); with BT-549 breast, 113% (inactive); with MDA-MB-435 melanoma it was 107% (inactive). In addition, the growth is 105% (inactive) in the experiment on SW-620 colon; 72.5% (inactive) in the experiment on MCF7 breast; 88.6% (inactive) in the experiment on HCT-116 colon; 103% (inactive) with HCC-2998 colon; 100% (inactive) with KM12 colon.
For the compound `COc1cc(-c2csc(NC(=O)Nc3cc(Cl)cc(Cl)c3)n2)cc(OC)c1OC`, the growth in the experiment on RPMI-8226 leukemia was 13.7% (inactive); in the experiment with OVCAR-8 ovarian, 9.3% (active); with OVCAR-5 ovarian, 39.1% (inactive); with OVCAR-4 ovarian it was -81.4% (active); with SK-OV-3 ovarian, 14.9% (inactive); with IGROV1 ovarian it was -59.4% (active). In addition, the growth is -85.9% (active) in the experiment with OVCAR-3 ovarian; -18.2% (active) in the experiment with HS 578T breast; 5.24% (active) with NCI/ADR-RES ovarian; -41.5% (active) in the experiment on T-47D breast; 11.5% (inactive) with BT-549 breast; 27.1% (inactive) with MDA-MB-435 melanoma. In addition, the growth was -26.4% (active) with SW-620 colon; 8.04% (active) in the experiment with MCF7 breast; -28.9% (active) in the experiment on HCT-116 colon; 70.8% (inactive) in the experiment on HCC-2998 colon; 18.5% (inactive) with KM12 colon.
Turning to `CO[C@@]12C=C[C@@]34CCC(=O)N3c3ccccc3[C@@H](O1)C4C2`, the growth was 94.6% (inactive) in the experiment with RPMI-8226 leukemia; 97.7% (inactive) in the experiment with OVCAR-8 ovarian; 101% (inactive) in the experiment on OVCAR-5 ovarian; 109% (inactive) in the experiment on OVCAR-4 ovarian; 107% (inactive) in the experiment with SK-OV-3 ovarian; 99.1% (inactive) in the experiment with IGROV1 ovarian. Further, the growth is 108% (inactive) with OVCAR-3 ovarian; 95.3% (inactive) in the experiment with HS 578T breast; 97.7% (inactive) in the experiment with NCI/ADR-RES ovarian; 96.2% (inactive) in the experiment on T-47D breast; 105% (inactive) with BT-549 breast; 104% (inactive) in the experiment with MDA-MB-435 melanoma. The growth in the experiment on SW-620 colon was 101% (inactive); with MCF7 breast, 97.9% (inactive); in the experiment with HCT-116 colon, 102% (inactive); with HCC-2998 colon, 106% (inactive); with KM12 colon it was 105% (inactive).
As to `CC1CCCN(CCCCCOc2ccc3oc4ccccc4c(=O)c3c2)C1` (stereo unspecified), the growth with RPMI-8226 leukemia is 50.7% (inactive); in the experiment on OVCAR-8 ovarian it was 77.5% (inactive); with OVCAR-5 ovarian, 79.4% (inactive); in the experiment on OVCAR-4 ovarian, 83.1% (inactive); with SK-OV-3 ovarian, 99.7% (inactive); in the experiment on IGROV1 ovarian, 67.3% (inactive). In addition, the growth was 77.9% (inactive) in the experiment with OVCAR-3 ovarian; 77.8% (inactive) in the experiment on HS 578T breast; 73.3% (inactive) with NCI/ADR-RES ovarian; 65.4% (inactive) in the experiment with T-47D breast; 74.3% (inactive) with BT-549 breast; 46% (inactive) in the experiment with MDA-MB-435 melanoma. In addition, the growth with SW-620 colon is 70.1% (inactive); in the experiment with MCF7 breast, 63.1% (inactive); with HCT-116 colon, 52.7% (inactive); with HCC-2998 colon, 85.3% (inactive); in the experiment with KM12 colon, 64.3% (inactive).
On to `Oc1c(CCl)cc(Cl)cc1Cc1cc(Cl)cc(Cc2cc(Cl)cc(CCl)c2O)c1O`, for which the growth in the experiment on RPMI-8226 leukemia was 4.65% (active); in the experiment on OVCAR-8 ovarian it was 16.7% (inactive); with OVCAR-5 ovarian, 79.8% (inactive); with OVCAR-4 ovarian, 48% (inactive); in the experiment on SK-OV-3 ovarian, 36% (inactive); with IGROV1 ovarian, 37.8% (inactive). Further, the growth is 19.2% (inactive) in the experiment with OVCAR-3 ovarian; 26.1% (inactive) in the experiment on HS 578T breast; 14% (inactive) in the experiment with NCI/ADR-RES ovarian; 22.1% (inactive) in the experiment on T-47D breast; 23.9% (inactive) with BT-549 breast; 44.1% (inactive) with MDA-MB-435 melanoma. The growth in the experiment with SW-620 colon is 25.5% (inactive); with MCF7 breast it was 8.55% (active); in the experiment on HCT-116 colon it was 3.12% (active); in the experiment with HCC-2998 colon, 19.5% (inactive); in the experiment on KM12 colon it was 23.2% (inactive).
Take `COC(=O)c1nc(-c2ccccc2)oc1S(=O)(=O)n1nc(-c2ccccc2)cc1N`: the growth is 57.1% (inactive) with RPMI-8226 leukemia; 75.8% (inactive) with OVCAR-8 ovarian; 93.5% (inactive) in the experiment with OVCAR-5 ovarian; 107% (inactive) with OVCAR-4 ovarian; 106% (inactive) with SK-OV-3 ovarian; 73.6% (inactive) in the experiment with IGROV1 ovarian. The growth is 68.3% (inactive) in the experiment with OVCAR-3 ovarian; 101% (inactive) in the experiment on HS 578T breast; 99% (inactive) with NCI/ADR-RES ovarian; 49.5% (inactive) in the experiment on T-47D breast; 82.2% (inactive) with BT-549 breast; 63.6% (inactive) in the experiment on MDA-MB-435 melanoma. Also, the growth was 10.9% (inactive) in the experiment on SW-620 colon; 80.9% (inactive) with MCF7 breast; 84.8% (inactive) in the experiment on HCT-116 colon; 108% (inactive) with HCC-2998 colon; 92.2% (inactive) with KM12 colon.
